Counter-ions that a name gives are not always drawn. ± gives the standard deviation of the averaged measurements. Over roughly 1,700 compounds, “cell number in HSV-1-infected wells relative to infected DMSO wells (H2B-RFP signal)” has its median near 100; the highest 2% begin near 140. What follows is part of a selection rich in the highest values, with near analogues and random picks from the rest.
test system: A549 infected with HSV-1; test: cell number in HSV-1-infected wells relative to infected DMSO wells (H2B-RFP signal); higher = more surviving cells (uninfected or antiviral-protected wells give about 200%; low = toxicity); details: 10 µM; 48 h; MOI: 0.1
Description: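 Selleck FDA-approved library (L1300) screened in duplicate at 10 µM on A549 H2B-mRuby cells in 384-well plates, infected with HSV-1 strain 17 YFP-ICP4 at MOI 0.1 one hour before drug addition. Imaged after 2 days at 37°C. Cell growth (H2B-RFP) and infection (ICP4-YFP) are expressed as % of DMSO-treated wells. Hits: growth >90% and infection <20% of DMSO.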

Row | SMILES | cell number in HSV-1-infected wells [%]
1 | Nc1cc(C(Cl)=C(Cl)Cl)c(S(N)(=O)=O)cc1S(N)(=O)=O [Clorsulon] | 114 ± 7.9
2 | CCc1c(C)[nH]c2c1C(=O)C(CN1CCOCC1)CC2 (centres undefined) [Molindone hydrochloride] | 93 ± 20
3 | CO/N=C(\C(=O)N[C@@H]1C(=O)N2C(C(=O)O)=CCS[C@H]12)c1csc(N)n1 [Ceftizoxime] | 136 ± 15
4 | COc1ccccc1OCC(O)COC(N)=O (centres undefined) [Methocarbamol] | 115 ± 1.9
5 | Cl.NCCCC[C@H](N)C(=O)O [L-Lysine hydrochloride] | 123.8 ± 0.98
6 | CC(=O)O[C@]1(C(C)=O)CC[C@H]2[C@@H]3C=C(Cl)C4=CC(=O)CC[C@]4(C)[C@H]3CC[C@@]21C [Chlormadinone acetate] | 148 ± 5.6
7 | CC(=O)O[C@]1(C(C)=O)CC[C@H]2[C@@H]3C=C(C)C4=CC(=O)CC[C@]4(C)[C@H]3CC[C@@]21C [Megestrol Acetate] | 112 ± 9.4
8 | CC(=O)O[C@]1(C(C)=O)CC[C@H]2[C@@H]3C=C(Cl)C4=CC(=O)[C@@H]5C[C@@H]5[C@]4(C)[C@H]3CC[C@@]21C [Cyproterone Acetate] | 118 ± 11
9 | CN1CCN(c2ccc(C(=O)Nc3n[nH]c4ccc(Cc5cc(F)cc(F)c5)cc34)c(NC3CCOCC3)c2)CC1 [Entrectinib (RXDX-101)] | 18 ± 8.2
10 | CCC/N=C1\S/C(=C\c2ccc(OC[C@H](O)CO)c(Cl)c2)C(=O)N1c1ccccc1C [Ponesimod] | 17.2 ± 12
11 | CC(OC(=O)OC1CCCCC1)OC(=O)C1=C(CSc2nnnn2CCN(C)C)CS[C@@H]2[C@H](NC(=O)Cc3csc(N)n3)C(=O)N12 (some centres undefined) [Cefotiam Hexetil Hydrochloride] | 76.7 ± 3.4
12 | CC(C)(CO)[C@@H](O)C(=O)NCCCO [D panthenol] | 121 ± 46
13 | COc1c(N2CCNC(C)C2)c(F)cc2c(=O)c(C(=O)O)cn(C3CC3)c12 (centres undefined) [Gatifloxacin] | 108 ± 17
14 | CNC1CCCN(c2c(F)cc3c(=O)c(C(=O)O)cn(C4CC4)c3c2OC)C1 (centres undefined) [Balofloxacin] | 117 ± 1.2
15 | COc1c(N2C[C@@H]3CCCN[C@@H]3C2)c(F)cc2c(=O)c(C(=O)O)cn(C3CC3)c12 [Moxifloxacin HCl] | 87.9 ± 22
16 | COc1c(N2C[C@@H]3CCCN[C@@H]3C2)c(F)cc2c(=O)c(C(=O)O)cn(C3CC3)c12 [Moxifloxacin] | 145 ± 32
17 | CCCN1CCCC[C@H]1C(=O)Nc1c(C)cccc1C [Ropivacaine] | 115 ± 7.2
18 | CCCN1CCCC[C@H]1C(=O)Nc1c(C)cccc1C [Ropivacaine HCl] | 87.6 ± 6.9
19 | [Cl][Mn][Cl] [Manganese chloride] | 109 ± 4.5
20 | CCOc1ccc(Cc2cc([C@@H]3O[C@H](SC)[C@@H](O)[C@H](O)[C@H]3O)ccc2Cl)cc1 [Sotagliflozin (LX4211)] | 61.71 ± 0.063
21 | COc1cc2c(cc1OC)[C@H]1C[C@@H](OC(=O)[C@@H](N)C(C)C)[C@H](CC(C)C)CN1CC2 [Valbenazine tosylate] | 134 ± 41
22 | CN1C[C@@H]2C[C@H]1CN2c1cc2c(cc1F)c(=O)c(C(=O)O)cn2C1CC1 [Danofloxacin Mesylate] | 110.8 ± 1.1

Row | SMILES | cell number in HSV-1-infected wells [%]
23 | CN1CCN(c2cc3c(cc2F)c(=O)c(C(=O)O)cn3-c2ccc(F)cc2)CC1 [Difloxacin HCl] | 129 ± 16
24 | CCN1CCN(c2cc3c(cc2F)c(=O)c(C(=O)O)cn3C2CC2)CC1 [Enrofloxacin] | 147 ± 8.9
25 | O=C(O)c1cn(-c2ccc(F)cc2)c2cc(N3CCNCC3)c(F)cc2c1=O [Sarafloxacin HCl] | 151 ± 7.2
26 | CCn1cc(C(=O)O)c(=O)c2cc(F)c(N3CCNCC3)cc21 [Norfloxacin] | 97.4 ± 27
27 | O=C(O)c1cn(C2CC2)c2cc(N3CCNCC3)c(F)cc2c1=O [Ciprofloxacin hydrochloride hydrate] | 139 ± 2.3
28 | NC(=O)c1cccc2cn(-c3ccc([C@@H]4CCCNC4)cc3)nc12 [Niraparib (MK-4827) tosylate] | 71.7 ± 13
29 | NC(=O)c1cccc2cn(-c3ccc([C@@H]4CCCNC4)cc3)nc12 [Niraparib (MK-4827)] | 71.2 ± 3.2
30 | C[C@H](CCC(=O)O)[C@H]1CC[C@H]2[C@@H]3CC[C@@H]4C[C@H](O)CC[C@]4(C)[C@H]3C[C@H](O)[C@]12C [Deoxycholic acid] | 109 ± 44
31 | COCC[n+]1c2c(n(Cc3cnccn3)c1C)C(=O)c1ccccc1C2=O [YM155 (Sepantronium Bromide)] | 9.16 ± 6
32 | CCN1CC(CCN2CCOCC2)C(c2ccccc2)(c2ccccc2)C1=O (centres undefined) [Doxapram HCl] | 91.29 ± 0.3
33 | CCN1CC(CCN2CCOCC2)C(c2ccccc2)(c2ccccc2)C1=O (centres undefined) [Doxapram] | 96.5 ± 8.2
34 | CC(C)N(CCCCOCC(=O)NS(C)(=O)=O)c1cnc(-c2ccccc2)c(-c2ccccc2)n1 [Selexipag] | 80.8 ± 1.5
35 | CN(C/C=C/C#CC(C)(C)C)Cc1cccc2ccccc12 [Terbinafine] | 99.9 ± 40
36 | CN(C/C=C/C#CC(C)(C)C)Cc1cccc2ccccc12 [Terbinafine HCl] | 101 ± 9
37 | OC[C@H]1O[C@H](O[C@H]2[C@H](O)[C@@H](O)C(O)O[C@@H]2CO)[C@H](O)[C@@H](O)[C@@H]1O (mixture of isomers) [Maltose] | 117 ± 4.3
38 | Cc1c(-c2cnccn2)ssc1=S [Oltipraz] | 100 ± 4
39 | C[C@@H](c1nc(-c2ccc(C#N)cc2)cs1)[C@](O)(Cn1cncn1)c1cc(F)ccc1F [Isavuconazole] | 99.7 ± 21
40 | C[C@H](Cn1cnc2c(N)ncnc21)OCP(=O)(O)O [Tenofovir] | 79.9 ± 13
41 | CC(C)OC(=O)[C@H](C)N[P@](=O)(CO[C@H](C)Cn1cnc2c(N)ncnc21)Oc1ccccc1 [Tenofovir Alafenamide (GS-7340)] | 189.3 ± 1.6
42 | CC(C)OC(=O)OCOP(=O)(CO[C@H](C)Cn1cnc2c(N)ncnc21)OCOC(=O)OC(C)C [Tenofovir Disoproxil Fumarate] | 147.7 ± 0.7
43 | CC(C)OC(=O)[C@H](C)N[P@](=O)(OC[C@H]1O[C@@H](n2ccc(=O)[nH]c2=O)[C@](C)(F)[C@@H]1O)Oc1ccccc1 [Sofosbuvir (PSI-7977, GS-7977)] | 73.7 ± 21
44 | CC(C)(C)C(=O)OCOP(=O)(COCCn1cnc2c(N)ncnc21)OCOC(=O)C(C)(C)C [Adefovir Dipivoxil] | 64.6 ± 8.8

— the supplement of paper PMC11537057
